# Compounds without any hit were thinned out: in the full panel of roughly 79,000, 15% have a hit. A number with no mark means an inactive call. Active and inactive are the calls of the source. Rule as the data show it: active = growth inhibition above about 70%; inactive = the rest.
# What was measured:
# [1] = NCI Yeast Anticancer Drug Screen. Data for the rad52 strain (AID 147);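 also: 0% = growth of vehicle-treated control cultures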; settings: S. cerevisiae rad52 mutant growth inhibition, active compounds read high
# Method in brief: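 Here a repair-compromised yeast strain receives each compound; its growth is then quantified and normalised to vehicle-only controls.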
# [2] = NCI Yeast Anticancer Drug Screen. Data for the wt1 strain (AID 149);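 also: 0% = growth of vehicle-treated wt1 cultures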; settings: S. cerevisiae wt1 strain (SPY 50644) growth inhibition, active compounds read high
# Method in brief: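 Growth inhibition read against vehicle controls after compound exposure of the wt1 yeast strain.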
# [3] = NCI Yeast Anticancer Drug Screen. Data for the rad50EPP+ strain (AID 151);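 also: 0% = growth of vehicle-treated control cultures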; settings: S. cerevisiae rad50 mutant strain, active compounds read high
# Method in brief: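 Read-out is yeast growth inhibition relative to vehicle; cells used were the rad50EPP+ strain.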
# [4] = NCI Yeast Anticancer Drug Screen. Data for the mgt1 strain (AID 153); settings: S. cerevisiae mgt1 mutant growth inhibition, active compounds read high
# Method in brief: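 Measured: inhibition of mgt1 yeast growth by compound, normalized to vehicle-treated cultures.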
# [5] = NCI Yeast Anticancer Drug Screen. Data for the rad50 strain (AID 155);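 also: 0% = growth of vehicle-only cultures of the same strain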; settings: S. cerevisiae rad50 strain growth inhibition, active compounds read high
# Method in brief: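 Readout: growth inhibition relative to vehicle-treated cultures. Compound exposure was carried out in a genetically defined yeast strain deficient in DNA damage repair.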
# [6] = NCI Yeast Anticancer Drug Screen. Data for the mec2-1 strain (AID 157); settings: S. cerevisiae mec2-1 strain, active compounds read high
# Method in brief: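 Using mec2-1 yeast: add compound, measure growth, express inhibition versus vehicle-treated cultures.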
# [7] = NCI Yeast Anticancer Drug Screen. Data for the rad14 strain (AID 159);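 also: 0% = growth of vehicle-treated control cultures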; settings: S. cerevisiae rad14 strain growth inhibition, active compounds read high
# Method in brief: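 Growth inhibition vs vehicle controls; genetically altered yeast strain (DNA damage repair defect) treated with test compounds.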
# [8] = NCI Yeast Anticancer Drug Screen. Data for the sgs1 mgt1 strain (AID 161);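 also: 0% = growth of cultures given vehicle only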; settings: S. cerevisiae sgs1 mgt1 strain, active compounds read high
# Method in brief: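 Compounds are added to genetically altered yeast, and growth is compared with cultures given vehicle alone to give percent inhibition.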
# [9] = NCI Yeast Anticancer Drug Screen. Data for the CLN2oe strain (AID 163);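 also: 0% = growth of vehicle-only control cultures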; settings: S. cerevisiae CLN2oe strain, active compounds read high
# Method in brief: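 Whole-cell yeast growth assay. A strain engineered for altered cell-cycle control received compound, and inhibition relative to vehicle-treated cultures was recorded.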
# [10] = NCI Yeast Anticancer Drug Screen. Data for the bub3 strain (AID 167); settings: S. cerevisiae bub3 mutant strain, active compounds read high
# Method in brief: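 Readout: yeast growth inhibition, expressed relative to vehicle-only wells. The test organism is a mutant strain from a panel with lesions in DNA repair or checkpoint genes.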
# [11] = NCI Yeast Anticancer Drug Screen. Data for the wt2 strain (AID 169);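 also: 0% = growth of vehicle-treated yeast cultures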; settings: S. cerevisiae wt2 strain growth inhibition, active compounds read high
# Method in brief: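 Treated yeast vs. vehicle-treated yeast: growth inhibition determined.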
# [12] = NCI Yeast Anticancer Drug Screen. Data for the mlh1 strain (AID 171);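 also: 0% = growth of vehicle-treated control cultures of the same strain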; settings: S. cerevisiae mlh1 strain growth inhibition, active compounds read high
# Method in brief: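 A yeast strain with a defined genetic lesion serves as the test organism. Cultures receive compound or vehicle, and growth is measured.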
# [13] = NCI Yeast Anticancer Drug Screen. Data for the sgs1 strain (AID 173);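 also: 0% = growth of vehicle-only control cultures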; settings: S. cerevisiae sgs1 mutant, active compounds read high
# Method in brief: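 A genetically defined yeast mutant is incubated with the test compound, and its growth is compared to that of the same strain given vehicle.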
# [14] = NCI Yeast Anticancer Drug Screen. Data for the mlh1 rad18 strain (AID 175); settings: S. cerevisiae mlh1 rad18 strain growth inhibition, active compounds read high
# Method in brief: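 Steps: expose repair-defective yeast to compound; measure growth; express inhibition against vehicle-treated controls.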
# [15] = NCI Yeast Anticancer Drug Screen. Data for the rad18 strain (AID 177); settings: S. cerevisiae rad18 mutant growth inhibition, active compounds read high
# Method in brief: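 Measured value is growth inhibition of a yeast strain bearing a DNA repair alteration, referenced to vehicle-treated cells.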
# [16] = at 5.0 µM (retest, dose inferred, filed as 0.5)
# [17] = at 50.0 µM (retest, dose inferred, filed as 5.0)
structure (smiles),measurement,setting,value
CCN(CC)CCC(=O)Nc1ccc2sc3ccccc3c(=O)c2n1,growth inhibition,[1]; at 1.2 µM,33%
same,growth inhibition,[1]; at 3.7 µM,70% (active)
same,growth inhibition,[1]; at 11.0 µM,92% (active)
same,growth inhibition,[1]; at 33.0 µM,95% (active)
same,growth inhibition,[1]; at 100.0 µM,94% (active)
same,growth inhibition,[2]; at 1.2 µM,-4%
same,growth inhibition,[2]; at 3.7 µM,-2%
same,growth inhibition,[2]; at 11.0 µM,1%
same,growth inhibition,[2]; at 33.0 µM,10%
same,growth inhibition,[2]; at 100.0 µM,8%
same,growth inhibition,[3]; at 1.2 µM,25%
same,growth inhibition,[3]; at 3.7 µM,66%
same,growth inhibition,[3]; at 11.0 µM,89% (active)
same,growth inhibition,[3]; at 33.0 µM,94% (active)
same,growth inhibition,[3]; at 100.0 µM,94% (active)
same,growth inhibition,[4]; at 1.2 µM,-1%
same,growth inhibition,[4]; at 3.7 µM,-4%
same,growth inhibition,[4]; at 11.0 µM,5%
same,growth inhibition,[4]; at 33.0 µM,4%
same,growth inhibition,[4]; at 100.0 µM,3%
same,growth inhibition,[5]; at 1.2 µM,21%
same,growth inhibition,[5]; at 3.7 µM,53%
same,growth inhibition,[5]; [16],6%
same,growth inhibition,[5]; at 11.0 µM,85% (active)
same,growth inhibition,[5]; at 33.0 µM,93% (active)
same,growth inhibition,[5]; [17],90% (active)
same,growth inhibition,[5]; at 50.0 µM,70%
same,growth inhibition,[5]; at 100.0 µM,91% (active)
same,growth inhibition,[6]; at 1.2 µM,1%
same,growth inhibition,[6]; at 3.7 µM,3%
same,growth inhibition,[6]; [16],4%
same,growth inhibition,[6]; at 11.0 µM,13%
same,growth inhibition,[6]; at 33.0 µM,24%
same,growth inhibition,[6]; [17],-1%
same,growth inhibition,[6]; at 50.0 µM,-14.1%
same,growth inhibition,[6]; at 100.0 µM,20%
same,growth inhibition,[7]; at 1.2 µM,-1%
same,growth inhibition,[7]; at 3.7 µM,5%
same,growth inhibition,[7]; at 11.0 µM,25%
same,growth inhibition,[7]; at 33.0 µM,34%
same,growth inhibition,[7]; at 100.0 µM,25%
same,growth inhibition,[8]; [16],-22%
same,growth inhibition,[8]; [17],-2%
same,growth inhibition,[8]; at 50.0 µM,31.8%
same,growth inhibition,[9]; at 1.2 µM,0%
same,growth inhibition,[9]; at 3.7 µM,-13%
same,growth inhibition,[9]; at 11.0 µM,-5%
same,growth inhibition,[9]; at 33.0 µM,6%
same,growth inhibition,[9]; at 100.0 µM,8%
same,growth inhibition,[10]; at 1.2 µM,-3%
same,growth inhibition,[10]; at 3.7 µM,4%
same,growth inhibition,[10]; [16],-20%
same,growth inhibition,[10]; at 11.0 µM,-3%
same,growth inhibition,[10]; at 33.0 µM,-2%
same,growth inhibition,[10]; [17],-2%
same,growth inhibition,[10]; at 50.0 µM,14.3%
same,growth inhibition,[10]; at 100.0 µM,-5%
same,growth inhibition,[11]; at 1.2 µM,-2%
same,growth inhibition,[11]; at 3.7 µM,-3%
same,growth inhibition,[11]; at 11.0 µM,2%
same,growth inhibition,[11]; at 33.0 µM,16%
same,growth inhibition,[11]; at 100.0 µM,12%
same,growth inhibition,[12]; at 1.2 µM,-2%
same,growth inhibition,[12]; at 3.7 µM,-8%
same,growth inhibition,[12]; at 11.0 µM,1%
same,growth inhibition,[12]; at 33.0 µM,12%
same,growth inhibition,[12]; at 100.0 µM,7%
same,growth inhibition,[13]; at 1.2 µM,-25%
same,growth inhibition,[13]; at 3.7 µM,3%
same,growth inhibition,[13]; at 11.0 µM,15%
same,growth inhibition,[13]; at 33.0 µM,39%
same,growth inhibition,[13]; at 100.0 µM,26%
same,growth inhibition,[14]; [16],-6%
same,growth inhibition,[14]; [17],1%
same,growth inhibition,[14]; at 50.0 µM,25.8%
same,growth inhibition,[15]; at 1.2 µM,-5%
same,growth inhibition,[15]; at 3.7 µM,-4%
same,growth inhibition,[15]; at 11.0 µM,-1%
same,growth inhibition,[15]; at 33.0 µM,-1%
same,growth inhibition,[15]; at 100.0 µM,9%
CNC(=O)OCc1c2ccncc2c(C)c2c1[nH]c1ccccc12,growth inhibition,[1]; at 1.2 µM,59%
same,growth inhibition,[1]; at 3.7 µM,82% (active)
same,growth inhibition,[1]; at 11.0 µM,88% (active)
same,growth inhibition,[1]; at 33.0 µM,90% (active)
same,growth inhibition,[1]; at 100.0 µM,88% (active)
same,growth inhibition,[2]; at 1.2 µM,2%
same,growth inhibition,[2]; at 3.7 µM,6%
same,growth inhibition,[2]; at 11.0 µM,6%
same,growth inhibition,[2]; at 33.0 µM,21%
same,growth inhibition,[2]; at 100.0 µM,56%
same,growth inhibition,[3]; at 1.2 µM,1%
same,growth inhibition,[3]; at 3.7 µM,17%
same,growth inhibition,[3]; at 11.0 µM,14%
same,growth inhibition,[3]; at 33.0 µM,31%
same,growth inhibition,[3]; at 100.0 µM,45%
same,growth inhibition,[4]; at 1.2 µM,2%
same,growth inhibition,[4]; at 3.7 µM,21%
same,growth inhibition,[4]; at 11.0 µM,18%
same,growth inhibition,[4]; at 33.0 µM,34%
same,growth inhibition,[4]; at 100.0 µM,55%
same,growth inhibition,[5]; at 1.2 µM,33%
same,growth inhibition,[5]; at 3.7 µM,72% (active)
same,growth inhibition,[5]; [16],61%
same,growth inhibition,[5]; at 11.0 µM,82% (active)
same,growth inhibition,[5]; at 33.0 µM,86% (active)
same,growth inhibition,[5]; [17],75% (active)
same,growth inhibition,[5]; at 50.0 µM,56.4%
same,growth inhibition,[5]; at 100.0 µM,82% (active)
same,growth inhibition,[6]; at 1.2 µM,13%
same,growth inhibition,[6]; at 3.7 µM,60%
same,growth inhibition,[6]; [16],56%
same,growth inhibition,[6]; at 11.0 µM,84% (active)
same,growth inhibition,[6]; at 33.0 µM,90% (active)
same,growth inhibition,[6]; [17],89% (active)
same,growth inhibition,[6]; at 50.0 µM,73.8% (active)
same,growth inhibition,[6]; at 100.0 µM,87% (active)
same,growth inhibition,[7]; at 1.2 µM,23%
same,growth inhibition,[7]; at 3.7 µM,80% (active)
same,growth inhibition,[7]; at 11.0 µM,89% (active)
same,growth inhibition,[7]; at 33.0 µM,92% (active)
same,growth inhibition,[7]; at 100.0 µM,89% (active)
same,growth inhibition,[8]; [16],40%
same,growth inhibition,[8]; [17],13%
same,growth inhibition,[8]; at 50.0 µM,51.5%
same,growth inhibition,[9]; at 1.2 µM,6%
same,growth inhibition,[9]; at 3.7 µM,19%
same,growth inhibition,[9]; at 11.0 µM,21%
same,growth inhibition,[9]; at 33.0 µM,34%
same,growth inhibition,[9]; at 100.0 µM,57%
same,growth inhibition,[10]; at 1.2 µM,-41%
same,growth inhibition,[10]; at 3.7 µM,-56%
same,growth inhibition,[10]; [16],-12%
same,growth inhibition,[10]; at 11.0 µM,-27%
same,growth inhibition,[10]; at 33.0 µM,0%
same,growth inhibition,[10]; [17],-48%
same,growth inhibition,[10]; at 50.0 µM,-12.1%
same,growth inhibition,[10]; at 100.0 µM,39%
same,growth inhibition,[11]; at 1.2 µM,-17%
same,growth inhibition,[11]; at 3.7 µM,-21%
same,growth inhibition,[11]; at 11.0 µM,-9%
same,growth inhibition,[11]; at 33.0 µM,-1%
same,growth inhibition,[11]; at 100.0 µM,42%
same,growth inhibition,[12]; at 1.2 µM,6%
same,growth inhibition,[12]; at 3.7 µM,20%
same,growth inhibition,[12]; at 11.0 µM,26%
same,growth inhibition,[12]; at 33.0 µM,38%
same,growth inhibition,[12]; at 100.0 µM,66%
same,growth inhibition,[13]; at 1.2 µM,67%
same,growth inhibition,[13]; at 3.7 µM,76% (active)
same,growth inhibition,[13]; at 11.0 µM,84% (active)
same,growth inhibition,[13]; at 33.0 µM,85% (active)
same,growth inhibition,[13]; at 100.0 µM,84% (active)
same,growth inhibition,[14]; [16],33%
same,growth inhibition,[14]; [17],71% (active)
same,growth inhibition,[14]; at 50.0 µM,82.8% (active)
same,growth inhibition,[15]; at 1.2 µM,89% (active)
same,growth inhibition,[15]; at 3.7 µM,93% (active)
same,growth inhibition,[15]; at 11.0 µM,93% (active)
same,growth inhibition,[15]; at 33.0 µM,91% (active)
same,growth inhibition,[15]; at 100.0 µM,87% (active)

# Source: PubChem BioAssay (NCI)
